Among all 69,000 compounds or so, about 8,600 (12%) showed an effect of 50% or more. What follows is part of a selection rich in strong results, with near analogues and random picks from the rest.
The molecules below were run on Plasmodium berghei (assay: Screen against P. berghei liver stage (PbLuc), transformed with Luciferase, at 10uM). Settings: tested at 10 uM.
Assay type: functional, HepG2

SMILES	INHIBITION [%]
O=C(Nc1ccccc1)C1=CC2(CCNCC2)c2ccccc21	48.2
Cc1ccc(CN2CCN(CC(=O)Nc3ccc4nsnc4c3)CC2)o1	46.1
c1cc(CNCc2ccnc(N3CCCCC3)c2)c2c(c1)OCCCO2	70.1
CS(=O)(=O)N1CCO[C@@H]2CCN(C(=O)c3cccs3)CC[C@H]21	31.9
CC(C)c1cc(C(=O)N2CCCC(n3cncn3)C2)n[nH]1 (stereo unspecified)	15.6
Cc1nn(C)c(C)c1C(=O)NC(C)CC(=O)c1cccs1 (stereo unspecified)	61.4
c1ccc(CN2CCN(Cc3cscn3)CC2)cc1	19.4
Cc1noc(C)c1CN1C[C@@H]2COC[C@H](C(=O)N3CCCCO3)[C@@H]2C1	50.6
Cc1csc(N2CCN(Cc3cccnc3)CC2C)n1 (stereo unspecified)	61.8
CCS(=O)(=O)N1Cc2ccccc2CC1C(=O)OCc1c(C)noc1C (stereo unspecified)	-16.3
CC(C)NC1CCc2c(ccc(=O)n2CCN2CCOCC2)C1 (stereo unspecified)	73.2
Cc1nc(COC[C@H]2CCC[C@]23CN(C2CCOC2)CCO3)cs1 (stereo partly specified)	49.7
CC(=O)N1CCC(c2nccnc2-c2ccc(F)c(F)c2)CC1	26.8
CCN(CC1=CCN(C)CC1)C(=O)CCOC	29.5
CCc1ncc(C(=O)N(CCOC)Cc2ccccc2F)cn1	41.5
Cn1c(=O)c2cc(C(=O)NCCOCC(F)(F)F)ccc2n(C)c1=O	27.8
CN(Cc1ncc(-c2ccccc2)o1)CC1CCCN1c1cccnn1 (stereo unspecified)	37
c1csc(-c2nc(CN3CCCCC3Cn3cncn3)cs2)c1 (stereo unspecified)	42
Cn1cc(CN2CCc3nc4ccccc4c(=O)n3CC2)cn1	-10.2
O=C([C@H]1COC[C@H]2CN(C3CCOCC3)C[C@H]21)N1CCCO1	-1.83
O=C(Nc1cnn(Cc2ccccc2)c1)N1CCN(CCO)CC1	-26.8
CC(C)[C@@H](CO)Nc1cc(-c2cn[nH]c2)ncn1	56
O=c1[nH]nc2c(N3CCOCC3)nccn12	56.5

SMILES	INHIBITION [%]
Cc1cc(CN2CCN(C(C)C)C(CCO)C2)[nH]n1 (stereo unspecified)	15.5
NC(=O)N1C[C@H](NC(=O)c2cscn2)[C@@H]2OCCC[C@@H]21	60.2
Cn1cc(S(=O)(=O)N(CC(F)(F)F)C2CC2)cc1C(N)=O	-29.2
COCCN1CCN(Cc2nc(-c3ccoc3)no2)CC1	31.1
CCn1cc(CN2CCCC(c3[nH]ncc3S(C)(=O)=O)C2)cn1 (stereo unspecified)	57.2
CN1CCOCC2(CCN(Cc3ccc[nH]3)CC2)C1	18.7
CC(C)n1[nH]c(=O)c2c1NC(=O)CC2c1ccc(C#N)cc1 (stereo unspecified)	-1.04
O=C(C1CCCO1)N1C[C@@H]2CCN(c3cnccn3)C[C@@H]2C1 (stereo partly specified)	28.4
CCC1=NC(SCC(=O)c2ccc(Cl)cc2)c2cc(CC)sc2N1 (stereo unspecified)	30
Cc1ccc(CCC(=O)N2CCCC(c3cc(C(N)=O)[nH]n3)C2)cc1 (stereo unspecified)	48.1
COC(=O)C(CNC(=O)Nc1nncs1)Cc1ccc(O)cc1 (stereo unspecified)	51
CCc1n[nH]c(C2CN(Cc3nc(C4CC4)no3)CCO2)n1 (stereo unspecified)	64.9
CN(C)C(=O)CO[C@@H]1CC[C@H]2[C@H]1OCCN2c1ncccn1	20.1
CCN1CCCC(O)(c2nc(C)c(CCOc3ccccc3Cl)s2)CC1 (stereo unspecified)	28
O=C(CC1[C@H]2CN(Cc3ccsc3)C[C@@H]12)N1CCCC1 (stereo partly specified)	7.5
CNC(=O)N1CCC2(CC1)c1ncc(C)n1CCN2C	48.4
CC(=O)Nc1cccc(CN2CCN(C3=NCC(C)(C)S3)CC2)c1	42.1
OCC1CCCN1c1cc(NCCc2ccccn2)ncn1 (stereo unspecified)	64.1
Cc1ccccc1C1CCN(CCNC(=O)CS(C)(=O)=O)C1 (stereo unspecified)	36.9
Cc1ccc(N2C[C@H]3CCC[C@@H](CN4CCOCC4)[C@H]3C2)nn1	61.9
CS(=O)(=O)c1cccc(C(=O)NCc2nc3cc(F)ccc3[nH]2)c1	64.5
COCCN1CCC(CN(CC2CCCO2)C(=O)CCC(F)(F)F)CC1 (stereo unspecified)	6.67
COCCN1C[C@@H](C)[C@@]2(COCCN(C(=O)c3ccccn3)C2)C1	36.2

SMILES	INHIBITION [%]
O=C(c1cnccn1)N1C[C@@H]2OCC(=O)N(CC3CCCCC3)[C@@H]2C1	26.4
CC(NC(=O)NCCCN1CCCC1=O)c1nncn1C (stereo unspecified)	-7.31
OC1(CNCCN2CCCc3ccccc32)CCNC1 (stereo unspecified)	9.55
CCN1CC(C(=O)NCc2cccnc2-n2cccn2)CC1=O (stereo unspecified)	-10.1
COc1ccc(-c2nnc(CNCCn3cccn3)o2)cc1	23.5
Cc1noc([C@H]2CC[C@@H]3[C@@H](CCN3S(C)(=O)=O)O2)n1	7.12
O=C(c1ccsc1)N1CCO[C@@H]2CN(Cc3ccccn3)CC[C@@H]2C1	-31.3
O=C(c1ccc(-c2cccs2)cc1F)N1CCN(CCO)CC1	38.7
Cc1cccn2c(NC(C)(C)C)c(C3CCN(C(=O)C4CC4)CC3)nc12	-4.49
COc1ccc(-c2noc(C3=NN(C)C(=O)CC3)n2)cc1OC	-17.8
CSc1nccc(N2CCC3(CCCN(CCc4ccccc4)C3)C2)n1 (stereo unspecified)	85.2
Cc1cnc(CCNC(=O)C2CN(C(=O)Cc3ccc(F)cc3)C2)s1	-3.15
Cn1cnnc1SCC(=O)NC1CC(=O)N(CCc2cccc(Cl)c2)C1 (stereo unspecified)	6.29
Cc1nc2n(n1)CC(NCc1nc(-c3ccccn3)no1)CC2 (stereo unspecified)	0
CCC(O)CN(C)Cc1nnc2ccccn12 (stereo unspecified)	61.8
Cc1nccn1CCC1CCCCN1Cc1ccc(N(C)C)nc1 (stereo unspecified)	-38.9
CC(c1nc(C2CC2)no1)N1CCN(Cc2noc(C3CC3)n2)CC1 (stereo unspecified)	51.1
CCc1c(C(=O)N2CCOC(C)(C)C2)cnn1-c1ccccn1	4.95
CN(Cc1noc(C2CC2)n1)C1CCN(Cc2cccc(F)c2F)C1 (stereo unspecified)	-31.96
O=S(=O)(c1cccs1)N1CCN2C[C@H](OCC3CC3)C[C@H]2C1	8.85
Cc1ccccc1CC1(CO)CCCN(c2ncncc2C(C)C)C1 (stereo unspecified)	68.4
Cc1ccc(-c2cc(CN(CC(N)=O)CC(C)C)on2)cc1	57.8
COc1ccccc1C(=O)NCC(c1cccn1C)N1CCOCC1 (stereo unspecified)	44.9

SMILES	INHIBITION [%]
CC(C)N1CC(C(=O)NCc2ccc(S(=O)(=O)N(C)C)cc2)CC1=O (stereo unspecified)	6
CNC(=O)c1ccc(Cn2ccnc2S(C)(=O)=O)cc1	20.5
CNC(=O)c1n[nH]c2c1C(c1cccc3c1OC(C)(C)C3)CC(=O)N2 (stereo unspecified)	50.1
CCS(=O)(=O)c1ccccc1N1CCC(NC(C)=O)CC1	6
O=C1CC(c2cccnc2)c2c(c(C(=O)O)cn2-c2cccc(F)c2)N1 (stereo unspecified)	-18.3
Cc1ccccc1CN(Cc1ccc(S(C)(=O)=O)cc1)CC(C)C	78.9
COc1cc(-c2nc(C3CC3)nn2-c2ccnc(C)c2)nc(OC)n1	-10.2
Cc1cnc(CNC(=O)N(Cc2ccccc2)CC(C)(C)O)s1	15.7
CC(C)(C)CN(CCC#N)C(=O)Nc1cccc(N2CCNC2=O)c1	-45.2
COc1ccc(CN2C[C@@H]3CCCO[C@@H]3[C@H](NS(C)(=O)=O)C2)cc1	2.01
CCCn1c(N2CCCC2)nc2c(C)nn(C)c2c1=O	44.05
Cc1cc(C(=O)Nc2ccc(OCCN3CCN(C)CC3)cc2)[nH]n1	-49.9
CNC(=O)c1ccc(OC2CCN(S(C)(=O)=O)CC2)c(Cl)c1	-22.1
Cc1ccc(CN(C(=O)NCC2CCCO2)C2CC2)o1 (stereo unspecified)	-56.2
COc1ccccc1CN1CC[C@]2(C[C@@H](OCC(=O)N(C)C)CO2)C1	24.9
CCN1CC[C@@]2(C(=O)N3CCOCC3)CCN(S(=O)(=O)CC)CC[C@@H]12	17.4
O=C(CCn1c(C(F)F)cc2cccnc21)NC1CC1	22
CNCc1n[nH]c(=O)n1-c1ccccc1Oc1ccccc1	-107
CCc1ncc2c(n1)CN(Cc1ncc(C(C)(C)C)o1)CC2	20
Cc1csc(C2CCCCN2C(=O)c2cc(C(C)C)[nH]n2)n1 (stereo unspecified)	70.8
O=C(C1CCOC1)N1CCc2ncc(CNc3ccccn3)n2CC1 (stereo unspecified)	41.5
c1n[nH]cc1CCCN1CCC(OC2CCCCC2)CC1	11.8
O=C(c1ccco1)N1CCN2C[C@H](Oc3cncnc3)C[C@H]2C1	-5.63

SMILES	INHIBITION [%]
CN(Cc1cccc(-n2cccn2)c1)Cc1cccs1	-29
Cc1noc(-c2ccc(N3CCCC(C(=O)N4CCSCC4)C3)nc2)n1 (stereo unspecified)	28.8
COCCN1CC(O)CN(C(=O)c2ccc(SC)cc2)CC1=O (stereo unspecified)	29
O=C1CC(c2ccccc2)C2(CCN(C(=O)c3ccncc3F)CC2)N1 (stereo unspecified)	32.2
CC(C)CS(=O)(=O)N1CCC2(CN(c3ccsc3)C(=O)CN2C)C1 (stereo unspecified)	23.6
O=C(Cc1ccc(F)cc1)NCc1ccc(C(=O)O)o1	1.62
COC(=O)CCC(=O)N1CCc2[nH]nc(-c3ccc(F)c(F)c3)c2C1	15.9
c1c(CN2CCCC2)nc2n1CCN(C1CCOCC1)C2	54.4
COc1ccccc1-c1ccnc2nc(N3CCCCC3)[nH]c(=O)c12	23.4
Cc1[nH]c2c(C)ccc(C)c2c1CC(=O)NC1CCCNC1=O (stereo unspecified)	35.7
Cc1cnc(C(=O)NCC2CCOc3ccccc3C2)cn1 (stereo unspecified)	24.4
CCc1nnc2n1CCN(C(=O)c1ccnc(N(C)C)c1)C2	19.2
Cc1nnsc1CN1C[C@@H]2CC[C@H]1CN(Cc1ccccc1)C2	46.4
Cc1cc(-c2ccnn2C)nc(C2CCCN(S(C)(=O)=O)C2)n1 (stereo unspecified)	16.99
CCc1nc(N2CCOCC2)ncc1C(=O)NC(c1cccs1)C(C)C (stereo unspecified)	29.5
COC(=O)CCc1c(C)nn(-c2nc(C)cc(=O)[nH]2)c1C	-12.6
COC1COC2(CCN(C(=O)c3ncccn3)CC2)C1 (stereo unspecified)	37.8
CC1(C)OCC(CNC(=O)c2cnn(-c3cccc(Cl)c3Cl)c2N)O1 (stereo unspecified)	-101
CN(Cc1nc(CC2CC2)no1)CC1Cc2ccccc2O1 (stereo unspecified)	12.6

— ChEMBL document CHEMBL4513216, “Probing the Open Global Health Chemical Diversity Library for Multistage-Active Starting Points for Next-Generation Antimalarials” (ACS Infect Dis, 2020)
